This is part of a sample that, as a whole, favours compounds with a hit. Of some 79,000 tested, about 15% had one in any assay. Unmarked numbers belong to inactive results. Active and inactive are the calls of the source. Rule as the data show it: active = growth inhibition above about 70%; inactive = the rest.
Key:
[1] = NCI Yeast Anticancer Drug Screen. Data for the rad50 strain (AID 155);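 also: 0% = growth of vehicle-only cultures of the same strain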; settings: S. cerevisiae rad50 strain growth inhibition, stronger effect = higher value
In short: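 Vehicle-treated cultures provide the reference for the growth inhibition reported for compound-exposed, repair-deficient yeast.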

[2] = NCI Yeast Anticancer Drug Screen. Data for the mec2-1 strain (AID 157); settings: S. cerevisiae mec2-1 strain, stronger effect = higher value
In short: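 Cells of the genetically defined mec2-1 yeast strain are incubated with test compound. Inhibition of growth is calculated against vehicle-treated controls.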

[3] = NCI Yeast Anticancer Drug Screen. Data for the sgs1 mgt1 strain (AID 161);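 also: 0% = growth of cultures given vehicle only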; settings: S. cerevisiae sgs1 mgt1 strain, stronger effect = higher value
In short: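 Inhibition of yeast growth, normalised to vehicle-treated controls, is reported for a strain bearing genetic alterations in DNA damage repair.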

[4] = NCI Yeast Anticancer Drug Screen. Data for the cln2 rad14 strain (AID 165);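 also: 0% = growth equal to vehicle treated cultures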; settings: S. cerevisiae cln2 rad14 strain, stronger effect = higher value
In short: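 The screen exposed genetically defined yeast (cln2 rad14) to test compounds and scored growth inhibition relative to vehicle-treated controls.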

[5] = NCI Yeast Anticancer Drug Screen. Data for the bub3 strain (AID 167); settings: S. cerevisiae bub3 mutant strain, stronger effect = higher value
In short: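 Mutant yeast screening strain plus compound; vehicle-treated cultures serve as the 0% inhibition reference.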

[6] = NCI Yeast Anticancer Drug Screen. Data for the mlh1 rad18 strain (AID 175); settings: S. cerevisiae mlh1 rad18 strain growth inhibition, stronger effect = higher value
In short: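 Compound-treated yeast growth, normalised to vehicle controls. Strain bears defined DNA repair mutations.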

[7] = at 5.0 µM (retest, dose inferred, filed as 0.5)
[8] = at 50.0 µM (retest, dose inferred, filed as 5.0)

Structure (SMILES) | growth inhibition [1, 7] | growth inhibition [1, 8] | growth inhibition ([1]; at 50.0 µM) | growth inhibition [2, 7] [%] | growth inhibition [2, 8] | growth inhibition ([2]; at 50.0 µM) | growth inhibition [3, 7] [%] | growth inhibition [3, 8] | growth inhibition ([3]; at 50.0 µM) | growth inhibition [4, 7] [%] | growth inhibition [4, 8] | growth inhibition ([4]; at 50.0 µM) | growth inhibition [5, 7] [%] | growth inhibition [5, 8] | growth inhibition ([5]; at 50.0 µM) | growth inhibition [6, 7] [%] | growth inhibition [6, 8] | growth inhibition ([6]; at 50.0 µM)
Fc1ccc(NP(=S)(Nc2ccc(F)cc2F)Nc2ccc(F)cc2F)c(F)c1 | 33% | 99% (active) | 99.2% (active) | 42 | 99% (active) | 99.3% (active) | 39 | 99% (active) | 99% (active) | 56 | 99% (active) | 98.7% (active) | 26 | 99% (active) | 98.8% (active) | 30 | 98% (active) | 99.2% (active)
C/C(=N\N=C(\[Se])N1CCN(c2ccccn2)CC1)c1ccccn1 | -2% | 88% (active) | 70.3% (active) | -1 | 98% (active) | 70% | 5 | 95% (active) | 82% (active) | -9 | 83% (active) | 9.4% | 9 | 96% (active) | 93.2% (active) | 59 | 93% (active) | 78.2% (active)
CC(C(=O)C1CCCCC1)[n+]1ccccc1 (stereo not given) | 1% | -2% | -1.2% | 1 | 1% | 1.3% | 0 | -2% | -2.3% | 9 | -2% | 48.5% | 3 | 1% | 11.2% | -4 | -6% | -5.85%
CCC1(O)C(=O)OCc2c1cc1n(c2=O)Cc2cc3cc([N+](=O)[O-])ccc3nc2-1 (stereo not given) | 76% (active) | 95% (active) | 77.9% (active) | 10 | 46% | 43.4% | 21 | 33% | 24.9% | 14 | 8% | -2.9% | 13 | 10% | -21.3% | 10 | 32% | 59.5%
OC(c1cc2c(c3ccccc13)CCCC2)C1CCCCN1 (stereo not given) | -4% | 17% | 64.5% | -1 | 12% | 42.4% | 3 | 47% | 68% | 1 | 21% | 79.7% (active) | 0 | 18% | 59% | 0 | 41% | 95.5% (active)
O=C(Nc1ccccc1)OC(C[N+](=O)[O-])C(Cl)(Cl)Cl (stereo not given) | 12% | 99% (active) | 99.3% (active) | 10 | 100% (active) | 95.8% (active) | 5 | 99% (active) | 99.1% (active) | 10 | 91% (active) | 42.6% | 2 | 100% (active) | 99.2% (active) | 11 | 99% (active) | 99.2% (active)
NC1=C(c2nc(-c3ccccc3)cs2)C(c2ccc(Br)cc2)c2c(c3ccccc3oc2=O)O1 (stereo not given) | 5% | 99% (active) | 0.8% | 6 | 100% (active) | 29.2% | 7 | 99% (active) | 17.2% | 3 | 99% (active) | 42.4% | 4 | 99% (active) | 28.8% | 6 | 99% (active) | 46.1%
CC(=O)[O-].[Zn].c1ccc(/C(=N\Nc2ccccn2)c2ccccn2)cc1 | 29% | 66% | 41.9% | 37 | 61% | 9.8% | 38 | 83% (active) | 23.8% | 26 | 78% (active) | 13.8% | 44 | 86% (active) | 34.6% | 36 | 68% | 41.1%
COC([CH2][Hg][n]1cnc2c1c(=O)n(C)c(=O)n2C)CN1C(=O)c2ccccc2S1(=O)=O (stereo not given) | 9% | 94% (active) | 96.8% (active) | 20 | 84% (active) | 95.3% (active) | -2 | 89% (active) | 87.7% (active) | -11 | 69% | 87.2% (active) | -1 | 89% (active) | 95.1% (active) | -1 | 95% (active) | 97% (active)
O=C(CCCC(=O)NNC(=O)Nc1cccc(S(=O)(=O)F)c1)NNC(=O)Nc1cccc(S(=O)(=O)F)c1 | 1% | 3% | 73.2% (active) | 11 | 20% | 72.3% (active) | 3 | -19% | 80% (active) | -8 | -8% | 52.7% | -6 | -1% | 84.3% (active) | 9 | 33% | 72.8% (active)
